Several values for one entry are separate records, joined by “and”; a condition that tells them apart may be missing. Equal values may be shown once. Activity calls are given as the source filed them. Unless noted, no rule for the calls is given here.
Key:
[1] = tested on: Hepatitis C virus NS3 helicase; test: HCV NS3 helicase inhibitors, primary screen, biochemical, fluorescence polarization, LOPAC1280 library (AID 687035; in the data active = inhibition above about 37%); conditions: Purified HCV NS3 helicase, Cy5-dT15 ssDNA binding fluorescence polarization; stronger effect = higher value; concentration not given here
[2] = Cy5 fluorescence quenching or enhancement artefacts, artefact control for HCV NS3 helicase inhibitor project, biochemical, LOPAC1280 (AID 687037); conditions: Cy5-DNA-NS3h complex fluorescence interference counterscreen
[3] = stimulators of nuclear beta-catenin in C2C12, primary screen, imaging, WNT3A-conditioned medium, mouse C2C12, NPC library (AID 1117326; in the data active = nuclear beta-catenin stimulation mostly above about 4.2%, no sharp cut-off; inactive = mostly below about 10%); conditions: stronger effect = higher value
[4] = stimulators of insulin release from INS-1E, primary screen, cell-based, 5 mM glucose, NPC library (AID 1117329;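 active = compound raises insulin release from rat beta cells at 5 mM glucose, no numeric limit stated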); conditions: rat INS-1E insulin secretion, at 10 µM, stronger effect = higher value
[5] = growth inhibition of GSK3B-pretreated HCT116 cells – cell-based, CellTiter-Glo, 0.2 to 20 µM (AID 1117336;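 active = compounds lowering colon cancer cell viability after pretreatment blocking the GSK3B kinase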); conditions: HCT116 viability after GSK3B inhibitor, at 20 µM, stronger effect = higher value
[6] = inhibition of endothelial tube formation, primary screen, imaging, VEGF stimulated, CD31 staining, tube area, NPC library (AID 1117340;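 active = compound that reduces growth-factor-driven endothelial tube area in a mixed cell culture, no cutoff stated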); conditions: VEGF-stimulated ADSC/ECFC co-culture, at 10 µM, stronger effect = higher value
[7] = glucagon-like peptide 1 release enhancers, primary assay, NCI-H716 cell line, NPC library (AID 1117341;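 active = compound raises GLP1 secretion from the human gut endocrine cells, with no numeric limit stated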); conditions: NCI-H716 cells, at 10 µM, stronger effect = higher value
[8] = HCT116 colon cancer cell growth inhibition, primary screen, CellTiter-Glo luminescence, NPC library (AID 1117342;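 active = compounds that lower survival of HCT116 colon cancer cells in the luminescence readout, no numeric limit stated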); conditions: at 20 µM (top of the series)
[9] = CellTiter-Glo luminescent readout of SW480 viability loss, NPC library primary (AID 1117343;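 active = compounds that lower viability of the colon cancer cells in the luminescence readout, with no numeric limit stated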); conditions: CellTiter-Glo luminescence; at 20 µM (top of the series)
[10] = decreased DLD-1 cellular survival, CellTiter-Glo luminescent readout, NPC compound collection, primary HTS (AID 1117346;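 active = compounds that lower survival of DLD-1 colon cancer cells in the luminescence readout, no cutoff given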); conditions: DLD-1 viability, CellTiter-Glo luminescence; at 20 µM (top of the series)
[11] = molecular target: 6-phosphogluconate dehydrogenase, decarboxylating (Homo sapiens) (UniProt P52209); test: 6PGD enzyme inhibitors, primary screen, biochemical, human, recombinant enzyme, NADPH absorbance (AID 1159550;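 active = at least 20% inhibition of 6-phosphogluconate dehydrogenase activity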); conditions: recombinant 6PGD, NADPH absorbance 341 nm; at 10 µM; stronger effect = higher value
Chain of 6-phosphogluconate dehydrogenase, decarboxylating (Homo sapiens) (P52209 whole entry, looked up): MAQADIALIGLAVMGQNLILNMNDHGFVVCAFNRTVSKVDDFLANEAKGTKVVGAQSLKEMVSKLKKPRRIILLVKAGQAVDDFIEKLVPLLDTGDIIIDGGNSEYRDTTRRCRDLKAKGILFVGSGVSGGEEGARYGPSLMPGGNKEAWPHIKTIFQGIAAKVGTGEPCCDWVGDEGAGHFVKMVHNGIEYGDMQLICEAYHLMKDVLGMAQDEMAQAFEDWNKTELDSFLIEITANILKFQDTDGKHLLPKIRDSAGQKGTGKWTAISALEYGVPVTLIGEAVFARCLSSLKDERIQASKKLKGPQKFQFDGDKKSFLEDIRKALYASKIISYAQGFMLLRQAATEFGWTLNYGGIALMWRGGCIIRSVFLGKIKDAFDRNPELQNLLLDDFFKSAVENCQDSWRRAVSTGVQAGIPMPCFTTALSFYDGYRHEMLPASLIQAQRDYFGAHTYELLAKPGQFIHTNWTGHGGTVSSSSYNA

[12] = Cy5 fluorescence interference with SSB-bound oligo, artefact control for HCV NS3 helicase inhibitor project, biochemical, NIH Clinical Collection, E. coli SSB (AID 743268)
[13] = tested on: Hepatitis C virus NS3 helicase; test: HCV NS3 helicase inhibitors, primary screen, biochemical, fluorescence polarization, NIH Clinical Collection (AID 743270); conditions: NS3 helicase binding to Cy5-dT15 DNA, stronger effect = higher value, concentration not given here
[14] = molecular target: Single-stranded DNA-binding protein (Escherichia coli (strain K12)) (UniProt P0AGE0); test: E. coli SSB displacement from DNA, counter-screen for HCV NS3 helicase inhibitor project, biochemical, fluorescence polarization, NIH Clinical Collection (AID 743271; in the data active = inhibition above about 28%); conditions: stronger effect = higher value, concentration not given here
[15] = fluorescence interference in NS3h assay format, artefact control for HCV NS3 helicase inhibitor project, biochemical, NIH Clinical Collection (AID 743272); conditions: fluorescence interference counterscreen, stronger effect = lower value;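 also: HCV NS3 helicase with a Cy5 labelled single stranded DNA probe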
[16] = tested on: Neuropilin-2 / VEGF-C interaction (human); test: inhibitors of NRP2–VEGF-C binding, biochemical, microplate binding format, z-score (AID 743281); conditions: microplate NRP2/VEGF-C binding assay; stronger effect = lower value
[17] = liver-stage malaria parasite growth inhibition, primary screen, cell-based, HepG2, luciferase luminescence, HepG2 viability (AID 624349; in the data active = parasite load remaining mostly below about 12%, no sharp cut-off; inactive = mostly above about 10%;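 also: 100% = mean of DMSO negative control wells on the same plate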); conditions: P. berghei liver stage in HepG2, luciferase luminescence, concentration not given here; parasite load remaining: stronger effect = lower value; viability: measured here: HepG2 viability without parasites

Compound | inhibition [1] | fluorescence ratio (interference) [2] | nuclear beta-catenin stimulation ([3]; at 10 µM) | nuclear beta-catenin stimulation ([3]; stimulation, at 2 µM) [%] | insulin secretion stimulation [4] | viability decrease [5] | tube area decrease [6] | GLP1 secretion stimulation [7] | inhibition of viability [8] | viability decrease (inhibition) [9] | viability decrease (inhibition) [10] | inhibition [11] | fluorescence ratio [12] | inhibition [13] | inhibition [14] | fluorescence ratio [15] | z-score [16] | parasite load remaining [17] | viability [17]
CN(C)CCCN1c2ccccc2Sc2ccc(C(F)(F)F)cc21 | -5% (inactive) | 1 (inactive) | 41.9% (active) | 3.5 | 5.8% (inactive) | 68.5% (active) | 45.1% (active) | 17.9% (inactive) | 88.7% (active) | 137% (active) | 101% (active) | 1.69% (inactive) | – | – | – | – | – | – | –
NCCCC(=O)O | – | 1 (inactive) | 2.4% (inactive) | 1.9 | -0.7% (inactive) | 3.2% (inactive) | 12% (inactive) | 1.6% (inactive) | 1.3% (inactive) | 10.4% (inactive) | 0.95% (inactive) | 15.9% (inactive) | – | – | – | – | – | – | –
CCN(CC)CCOCCOC(=O)C1(c2ccccc2)CCCC1 | 0% (inactive) | 1 (inactive) | -0.6% (inactive) | -0.4 | 60% (active) | 19.3% (inactive) | -3.1% (inactive) | 5.7% (inactive) | 56.4% (active) | 20.6% (inactive) | 62.5% (active) | 1.3% (inactive) | – | – | – | – | – | – | –
COC(=O)Nc1nc2ccc(C(=O)c3cccs3)cc2[nH]1 | -5% (inactive) | 0.9 (inactive) | 80.4% (active) | 81.3 | -0.3% (inactive) | 69.2% (active) | 105% (active) | -3.1% (inactive) | 60.8% (active) | 22.9% (inactive) | 58.6% (active) | -7.55% (inactive) | – | – | – | – | – | – | –
CCC1(C)CC(=O)NC1=O (stereo not drawn) | 0% (inactive) | 1 (inactive) | 0.2% (inactive) | -0.3 | 0% (inactive) | -17.5% (inactive) | -2.9% (inactive) | -2.3% (inactive) | -5.57% (inactive) | -27.9% (inactive) | -7.1% (inactive) | -0.667% (inactive) | – | – | – | – | – | – | –
CCCCNc1ccc(C(=O)OCCN(C)C)cc1 | -2% (inactive) | 0.9 (inactive) | 9.2% (inactive) | 3.3 | 0% (inactive) | -26.9% (inactive) | 9.8% (inactive) | 0.3% (inactive) | 18% (inactive) | 47% (inactive) | 3.1% (inactive) | -7.63% (inactive) | – | – | – | – | – | – | –
Cc1ncc([N+](=O)[O-])n1CCO | – | – | -0.2% (inactive) | 0.7 | -1.4% (inactive) | 55.6% (active) | -14.9% (inactive) | -0.3% (inactive) | 18.5% (inactive) | 75.1% (active) | 55% (active) | -20.7% (inactive) | 0.95 (inactive) | -2.77% (inactive) | 4.52% (inactive) | 0.88 (inactive) | -0.317 (inactive) | – | –
O=C(O)c1cccnc1Nc1cccc(C(F)(F)F)c1 | -1% (inactive) | 0.9 (inactive) | 1.4% (inactive) | 0.9 | -3.1% (inactive) | 13% (inactive) | 12.7% (inactive) | 0.6% (inactive) | -5.9% (inactive) | 60% (active) | 28.2% (inactive) | 12.6% (inactive) | – | – | – | – | – | – | –
COc1ccc2[nH]cc(CCNC(C)=O)c2c1 | -3% (inactive) | 1 (inactive) | 0.2% (inactive) | -0.2 | -2.5% (inactive) | -6.45% (inactive) | -3.4% (inactive) | 4.5% (inactive) | -6.9% (inactive) | 20.8% (inactive) | 7.55% (inactive) | 6.51% (inactive) | – | – | – | – | – | – | –
NC(N)=NC(=O)Cc1c(Cl)cccc1Cl | 1% (inactive) | 1 (inactive) | -0.4% (inactive) | 2.6 | -2.2% (inactive) | 16.7% (inactive) | 11.5% (inactive) | -3% (inactive) | 68.9% (active) | 34.1% (inactive) | 29% (inactive) | – | – | – | – | – | – | 29.4% (inactive) and 52.8% (inactive) and 54.1% (inactive) | 118% and 76.4% and 154%
CNC[C@H](O)[C@@H](O)[C@H](O)[C@H](O)CO | – | – | -1.8% (inactive) | -1.1 | 0.7% (inactive) | -9.2% (inactive) | -17.1% (inactive) | 10.1% (inactive) | 4.6% (inactive) | 0.6% (inactive) | 15.4% (inactive) | – | – | – | – | – | – | 64.5% (inactive) | 224%
CO[C@@H]1[C@@H](OC(N)=O)[C@@H](O)[C@H](Oc2ccc3c(O)c(NC(=O)c4ccc(O)c(CC=C(C)C)c4)c(=O)oc3c2C)OC1(C)C | – | – | -0.7% (inactive) | 1.5 | -0.3% (inactive) | -78.9% (inactive) | -1.9% (inactive) | 0.7% (inactive) | -1.6% (inactive) | -22.2% (inactive) | -21.8% (inactive) | – | – | – | – | – | – | 96.3% (inactive) and 84% (inactive) | 73.9% and 88.8%
NCCS(=O)(=O)O | -4% (inactive) | 0.9 (inactive) | 5.3% (inactive) | 2.5 | 2.6% (inactive) | -1.3% (inactive) | -12% (inactive) | 0.3% (inactive) | -12.3% (inactive) | -4.6% (inactive) | -1.5% (inactive) | – | – | – | – | – | – | 52.5% (inactive) | 97.6%
